Data reported in the supplement of paper PMC6555819.

Experiments:
Assay in all cases: PBM binding z-score (relative to random genomic background probes); higher = stronger binding; sequences stand for … in GC…GCGATTGACAGCGTAGAATGAAGG
[1] = system: FXR:RXRa (NR concentration 270 nM, RXRa partner concentration 90 nM)
Summary of the method: (§1)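 Ligand-free nuclear receptor dimers were bound for 1 h to custom Agilent 4×180K protein-binding microarrays. Detection used antibodies against each partner (one per run). Binding z-scores rest on regression-normalized fluorescence, with random background probes as the reference.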

[2] = system: LXRa:RXRa (NR concentration 270 nM, RXRa partner concentration 90 nM)
Summary of the method: as §1

[3] = system: LXRa homodimer (NR concentration 270 nM)
Summary of the method: as §1

[4] = system: LXRb:RXRa (NR concentration 270 nM, RXRa partner concentration 90 nM)
Summary of the method: as §1

[5] = system: LXRb homodimer (NR concentration 270 nM)
Summary of the method: as §1

[6] = system: PPARa:RXRa (NR concentration 270 nM, RXRa partner concentration 90 nM)
Summary of the method: as §1

[7] = system: PPARg:RXRa (NR concentration 180 nM, RXRa partner concentration 90 nM)
Summary of the method: as §1

[8] = system: PPARg:RXRa 270nM:90nM, anti-RXR (NR concentration 270 nM, RXRa partner concentration 90 nM)
Summary of the method: as §1

[9] = system: PPARg:RXRa 30nM:10nM, anti-RXR (NR concentration 30 nM, RXRa partner concentration 10 nM)
Summary of the method: as §1

[10] = system: PPARg:RXRa 90nM:30nM, anti-RXR (NR concentration 90 nM, RXRa partner concentration 30 nM)
Summary of the method: as §1

Sequence | PBM binding z-score [1] | PBM binding z-score [2] | PBM binding z-score [3] | PBM binding z-score [4] | PBM binding z-score [5] | PBM binding z-score [6] | PBM binding z-score [7] | PBM binding z-score [8] | PBM binding z-score [9] | PBM binding z-score [10]
TCGAGTAGGTTAGTCGGGGCATTCGGCCAACATA | -0.18 | -0.185 | -0.523 | 0.162 | -0.854 | 0.505 | -0.197 | 0.72 | 0.731 | 0.597
TGTCAAATTTCAAAGGTAACGTAAGTATCCACAC | 0.556 | 0.784 | -0.0184 | 0.869 | 0.492 | 0.954 | 0.712 | 1.41 | 1.62 | 1.41
ATCGAAAGGTCGAGGTGAGAATAGAGAAAGGGAA | 4.1 | 3.48 | 0.181 | 2.84 | 0.399 | 4.79 | 3.58 | 3.93 | 1.56 | 2.64
CGTCAAAGTTCAACTACGGTAACGTAAAGCACGC | 6.73 | 6.61 | 4.35 | 4.24 | 2.11 | 5.17 | 4.85 | 5.54 | 2.32 | 4.26
CCTACTGGGCCAAAAAGGTCATTCATGCCGATAA | 3.81 | 4.85 | 4.27 | 4.54 | 0.914 | 4.85 | 3.37 | 4.13 | 1.87 | 3.58
CCTACCGGGCCATTCAGAGGTCATTGATCATATG | 3.15 | 4.65 | 6.83 | 4.07 | 0.358 | 3.77 | 1.05 | 2.26 | 0.311 | 1.27
CCTACTGGGCCACGAAGGGTCATTGATTCAGTGA | 2.42 | 2.97 | 0.54 | 2.41 | -0.798 | 3.68 | 3.11 | 3.45 | 1.17 | 2.58
CCTTACGGGCCAAGGTTATAGCACGGGTGGTACG | -0.197 | 0.16 | -0.442 | -0.247 | -0.834 | 0.498 | 0.573 | 0.597 | -0.309 | -0.163
CCTCGGAGGACAACAGGAGGTCAGAGGTGCCAGA | 1.07 | 1.95 | 2.19 | 1.34 | -0.628 | 2.04 | 1.1 | 1.57 | -0.13 | 0.94
TAGCCTAGGTCAGATCGGGCCAGTATACGCTATA | 1.61 | 1.09 | -0.264 | 0.666 | -0.213 | 1.7 | 0.85 | 0.845 | -0.133 | 0.327
CCTTACGGGTCACGAGGTTATATCACGACGAGCG | 7.05 | 4.73 | 0.668 | 4.12 | -0.0743 | 6.05 | 7.17 | 6.76 | 3.62 | 5.46
CGTCCAAGGTCATAGGTCAGTGAAGAGATGACGG | 7.34 | 5.78 | 1.65 | 4.74 | 1.02 | 6.22 | 7.76 | 7.27 | 5.12 | 7.07
GGATATAGGTAATACAAGGTGAAAGTCCGATTGT | 1.08 | 2.72 | 0.722 | 1.12 | 0.202 | 2.58 | 2.63 | 2.51 | 0.801 | 1.87
TCGAGTAGGTTAACAATGGGGCATTCAGCTTTCT | 0.324 | 3.77 | -0.204 | 1.79 | -0.704 | 1.59 | 0.576 | 1.22 | 1.31 | 1.29
AGCTCTAGGTAACCAAGTTCAGTGAATGCCGAAC | -0.0702 | 0.208 | 0.46 | 0.265 | -0.228 | 0.481 | 0.22 | 0.513 | -0.0768 | -0.252
GTACCAAGGTGAATAAGTCGTTGATGAGTAGGCG | 0.544 | 0.243 | -0.143 | -0.0627 | -0.489 | 0.853 | 0.832 | 0.279 | 0.154 | -0.268
CAGACTGGGGCAAAGGTTACCATACTCAGTACGA | 2.11 | 2.13 | 0.0267 | 2.49 | -0.226 | 5.94 | 10.9 | 8.6 | 9.03 | 10.1
GCTGCTATGTCAACTGATGGTCAGCTAAAGCTCG | -0.296 | -0.497 | -0.849 | -0.37 | -0.729 | -0.283 | -0.143 | -0.387 | -0.655 | -0.456
CATAAAGGGTCAGCTAGGCCAGAGTAGGGACGGC | 5.38 | 3.9 | 0.537 | 2.74 | 0.607 | 4.71 | 4.17 | 3.83 | 1.06 | 2.82
TAGCTTAGGTCATTCAGGGGCCAGTATAGAAAGC | 4.82 | 4.33 | 0.984 | 3.31 | 1.67 | 3.69 | 1.38 | 2 | 0.369 | 1.11
TCTTATAGATCAAGCAGGTTAAGAAAGCCTGAGT | 0.514 | 0.381 | -0.0643 | 0.19 | -0.324 | 0.961 | -0.00693 | 1.62 | 3.48 | 2.75
CCGACTGGGGCAAGGTTACAATAACGCACAGCCA | 0.137 | 0.576 | -0.19 | 0.492 | -1.15 | 1.94 | 3 | 2.86 | 1.2 | 2.36
CCTACTGGCCCATCAGGTCATTGATATCAACGTT | 1.56 | 1.2 | 1.15 | 1.63 | 0.0775 | 1.62 | 0.503 | 1.07 | 0.112 | 0.701
AGAACGAGGGCACGCTGACTTGATAGCAGAGTAG | 0.758 | 0.896 | -0.482 | 0.363 | -0.85 | 2.31 | 2.29 | 1.85 | 0.503 | 1.18
AATAGCAGGCCAAGGGTCACTCAAGATTAGTCCG | 2.6 | 3.25 | 0.455 | 2.65 | -0.0727 | 4.75 | 8.33 | 7.83 | 6.83 | 8.23

Sequence | PBM binding z-score [1] | PBM binding z-score [2] | PBM binding z-score [3] | PBM binding z-score [4] | PBM binding z-score [5] | PBM binding z-score [6] | PBM binding z-score [7] | PBM binding z-score [8] | PBM binding z-score [9] | PBM binding z-score [10]
TCTAGTTGGTCACGGAGGTCACTCACGACGGGTA | 2.52 | 2.98 | 1.91 | 2.84 | 0.542 | 3.15 | 2.52 | 3.55 | 3.29 | 3.24
TCTAGTTGGTCAAAGGTCACAAACTCGAAATGCG | 4.94 | 5.27 | 3.15 | 5.16 | 1.49 | 6.4 | 10.9 | 9.72 | 9.69 | 10.3
CCTGCTAGGTCATGGTCTGCTAATCTACAGTATG | 3.19 | 2.35 | 0.138 | 1.97 | -0.218 | 3.4 | 2.18 | 3.48 | 1.08 | 2.49
CTCGATAGGTCGGTTGAGGTGAGTATACGGATAA | 0.692 | 0.287 | -0.389 | 0.0394 | -0.451 | 0.659 | -0.0443 | -0.187 | -0.208 | -0.177
GCAGACAGGTGAATCGCAGGTAACTCAGGGTGGC | -0.281 | -0.0182 | -0.726 | -0.203 | -1.12 | 0.748 | 0.386 | -0.0895 | -0.47 | -0.296
TAGACTAGGTCATGGGCCAGTATACCACGCGAAC | 3.63 | 2.6 | 0.103 | 1.81 | 0.438 | 4.41 | 7.24 | 6.34 | 4.78 | 6.07
CGTCCAAGGTCAGCAGGTCGGTGAAAGCGACGTG | 5.28 | 3.29 | -0.232 | 2.07 | -0.502 | 4.33 | 2.97 | 3.45 | 0.508 | 2.15
AGAATGAGGTTACCAAAGATCAGGCAAACGCTTG | 1.67 | 5.94 | -0.392 | 3.24 | -0.531 | 3.41 | 2.77 | 2.57 | 0.868 | 1.84
GCAGACAGGTGAAACGCAGGTAACTGAGGGTGGC | -0.0768 | -0.241 | -0.455 | -0.345 | -0.944 | 0.632 | 0.492 | -0.236 | -0.698 | -0.467
CAGCCTAGGTCAGGGCCAGAATAGGAGGAACGTT | 1.68 | 0.905 | -0.589 | 0.734 | -1.02 | 2.04 | 1.06 | 0.725 | -0.241 | 0.0702
CGCCCAAGGTCAAAGGTCAGTGAAGAGATGACGG | 8.13 | 6.57 | 3.09 | 6.44 | 1.72 | 7.07 | 10.1 | 8.16 | 7.42 | 8.6
TCTTGTAGATCTGCAGGTTAAGAAAGCTGGCCAA | 0.0261 | 0.396 | -0.113 | 0.457 | -0.445 | 0.515 | -0.788 | 1.01 | 2.56 | 1.89
CCGACTGGGGCAAGGGTTACCATACTCAGTACGA | 0.0555 | 0.199 | -0.283 | 0.579 | -0.86 | 3.84 | 8.6 | 7.56 | 6.82 | 7.87
TAGCCCAGGTCAGATCGGGCCAGTATACGCTATA | 2.34 | 1.3 | -0.26 | 0.735 | -0.412 | 1.86 | 0.632 | 0.728 | -0.392 | -0.038
AATCGGAGGACAAAGGTCAGAGCTACGCCAGTGA | 4.21 | 4.44 | 1.79 | 3.53 | 0.469 | 5.18 | 8.17 | 7.23 | 6.45 | 7.59
TCTAGTTGGTCAAAGGTCACACACTCGAAATGCG | 6.09 | 5.91 | 4 | 5.53 | 1.76 | 6.56 | 11.6 | 10 | 10.4 | 12.2
CGTCCAAGGTCTAAGGTCAGTGAAGAGATGACGG | 2.27 | 1.6 | -0.0447 | 1.63 | -0.547 | 3 | 3.03 | 4 | 2.41 | 3.52
ATTTCTAGGTAAAGATAGTTCAGTGAATGCAAAT | 0.355 | 4.21 | 0.857 | 1.02 | 0.567 | 1.39 | 1.3 | 1.27 | 0.883 | 1.07
TTACCCAGGTGAAGGTCGTTGATCCCTCTGTAGA | 1.67 | 1.53 | -0.000155 | 1.21 | -0.632 | 1.77 | 0.932 | 1.73 | 0.687 | 1.04
CTCGATAGGTCGTGCTCAGGTGAGTATACCAAAC | 0.909 | 0.843 | -0.342 | 0.951 | -0.454 | 1.82 | 0.11 | 0.394 | -0.186 | -0.0239
TCATATAGGTTATACAGGTGAAAGTCGGCATCTA | 1.71 | 2.32 | 0.882 | 1.82 | 0.833 | 2.99 | 2.56 | 3.17 | 3.94 | 3.58
TCTGCTAGGTCAACGATGGTCTGCTAATCTGCTA | 2.95 | 2.1 | -0.371 | 1.35 | 0.041 | 2.92 | 1.92 | 2.64 | 1.66 | 2.11
CCGACTGGGGCAAGGCTACCATAACGCACAGCCA | -0.0743 | -0.335 | -0.467 | -0.273 | -1.05 | -0.00984 | 1.08 | 0.83 | -0.201 | 0.0921
CAAACTAGGTGAAGGTCAAAGTCGGTTTGTGCCA | 4.11 | 4.11 | 2.31 | 3.48 | 0.412 | 5.38 | 7.65 | 6.92 | 5.05 | 6.44
